Calls of active or inactive are those of the source. The calls were made as follows: active = hit-call score of the fitted dose curve at least 0.9, where 1 is the maximum; inactive = score below 0.9.
Columns and labels:
[1] = target: Bile acid receptor (Homo sapiens) (UniProt Q96RI1); assay: ATG_IR1_CIS: Attagene CIS-FACTORIAL HepG2 Assay for human Nuclear Receptor Subfamily 1 Group H Member 4 (NR1H4), IR1 submotif (AID 2282946); conditions: IR1 reporter transcription, actives raise or lower the signal
Chain of Bile acid receptor (Homo sapiens) (Q96RI1 whole entry, looked up, the tested form may be a part): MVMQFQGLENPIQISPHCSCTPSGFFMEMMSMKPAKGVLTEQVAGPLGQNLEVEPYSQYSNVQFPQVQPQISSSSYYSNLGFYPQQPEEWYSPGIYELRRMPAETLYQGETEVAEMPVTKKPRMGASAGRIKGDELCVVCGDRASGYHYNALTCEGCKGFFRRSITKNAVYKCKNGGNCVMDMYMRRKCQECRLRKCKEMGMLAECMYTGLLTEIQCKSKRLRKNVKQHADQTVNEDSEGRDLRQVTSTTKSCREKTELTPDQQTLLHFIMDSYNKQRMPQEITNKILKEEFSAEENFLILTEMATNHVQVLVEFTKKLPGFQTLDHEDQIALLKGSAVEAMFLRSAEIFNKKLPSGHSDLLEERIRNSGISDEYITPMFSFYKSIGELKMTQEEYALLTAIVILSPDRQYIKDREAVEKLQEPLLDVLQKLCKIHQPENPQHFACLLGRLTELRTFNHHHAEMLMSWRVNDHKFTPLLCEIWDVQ
Method in brief: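 Cells (human HepG2) carry transiently transfected cis-promoter reporter transcription units. Compounds are incubated 24 h, total RNA is reverse-transcribed and amplified, and labelled fragments are resolved by capillary electrophoresis. Curves use DMSO as baseline.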

[2] = ATG_ISRE_CIS: Attagene CIS-FACTORIAL HepG2 Assay for human Interferon Regulatory Factor 1 (IRF1) binding to an Interferon-Stimulated Response Element (ISRE) (AID 2282948); conditions: HepG2 ISRE cis-reporter (Attagene), mRNA transcription readout; actives raise or lower the signal
Method in brief: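 Transiently transfected HepG2 cells carrying cis-element reporter units, dosed 24 hours. Reporter mRNA quantified by RT-PCR, fluorescent primer extension, HpaI digestion and capillary electrophoresis. Bidirectional fitting relative to DMSO.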

[3] = ATG_M_06_CIS: Attagene CIS-FACTORIAL HepG2 Assay for M06 Transcription Factor (Internal Marker) (AID 2282950); conditions: HepG2 Attagene CIS-FACTORIAL M06 internal marker reporter; actives raise or lower the signal
Method in brief: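 HepG2 liver cells, 24 h exposure. Reporter transcripts from transfected cis-element constructs quantified by RT-PCR/capillary electrophoresis fluorescence. Bidirectional curve fit against DMSO.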

[4] = target: Hypoxia-inducible factor 1-alpha (Homo sapiens) (UniProt Q16665); assay: ATG_HIF1a_CIS: Attagene CIS-FACTORIAL HepG2 Assay for human Hypoxia Inducible Factor 1 (HIF1A) (AID 2282951); conditions: HepG2 Attagene cis-factorial HIF1a reporter transcription; actives raise or lower the signal
Chain of Hypoxia-inducible factor 1-alpha (Homo sapiens) (Q16665 whole entry, looked up): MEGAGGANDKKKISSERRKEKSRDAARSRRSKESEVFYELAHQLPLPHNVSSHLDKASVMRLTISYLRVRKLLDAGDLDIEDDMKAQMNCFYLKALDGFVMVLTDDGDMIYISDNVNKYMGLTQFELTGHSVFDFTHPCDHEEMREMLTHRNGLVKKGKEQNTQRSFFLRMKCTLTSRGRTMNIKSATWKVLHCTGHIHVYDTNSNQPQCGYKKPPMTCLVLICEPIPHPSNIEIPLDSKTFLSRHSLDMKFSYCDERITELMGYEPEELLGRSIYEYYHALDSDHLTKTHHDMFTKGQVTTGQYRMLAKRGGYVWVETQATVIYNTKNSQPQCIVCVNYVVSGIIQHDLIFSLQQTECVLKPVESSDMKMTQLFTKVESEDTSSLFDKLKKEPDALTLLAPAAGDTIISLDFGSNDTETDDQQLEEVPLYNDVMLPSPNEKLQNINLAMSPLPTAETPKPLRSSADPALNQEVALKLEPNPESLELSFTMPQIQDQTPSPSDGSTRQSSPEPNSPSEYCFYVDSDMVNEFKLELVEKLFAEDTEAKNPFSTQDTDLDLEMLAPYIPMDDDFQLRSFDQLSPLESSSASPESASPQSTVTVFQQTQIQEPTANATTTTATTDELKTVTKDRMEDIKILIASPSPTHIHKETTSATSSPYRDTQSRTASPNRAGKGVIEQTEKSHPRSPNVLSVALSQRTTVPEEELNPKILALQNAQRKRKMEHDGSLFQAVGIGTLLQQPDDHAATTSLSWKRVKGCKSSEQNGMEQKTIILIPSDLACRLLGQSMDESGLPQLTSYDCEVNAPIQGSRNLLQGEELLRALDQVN
Method in brief: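 In this multiplexed cell assay, HepG2 cells bearing transfected cis reporters are dosed for 24 h and reporter mRNA is read by RT-PCR plus capillary electrophoresis; signal increases and decreases are both scored against DMSO.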

[5] = target: Hepatocyte nuclear factor 6 (Homo sapiens) (UniProt Q9UBC0); assay: ATG_HNF6_CIS: Attagene CIS-FACTORIAL HepG2 Assay for human Hepatocyte Nuclear Factor 6 (HNF6) (AID 2282952); conditions: HepG2 Attagene cis-factorial HNF6 reporter transcription; actives raise or lower the signal
Chain of Hepatocyte nuclear factor 6 (Homo sapiens) (Q9UBC0 whole entry, looked up): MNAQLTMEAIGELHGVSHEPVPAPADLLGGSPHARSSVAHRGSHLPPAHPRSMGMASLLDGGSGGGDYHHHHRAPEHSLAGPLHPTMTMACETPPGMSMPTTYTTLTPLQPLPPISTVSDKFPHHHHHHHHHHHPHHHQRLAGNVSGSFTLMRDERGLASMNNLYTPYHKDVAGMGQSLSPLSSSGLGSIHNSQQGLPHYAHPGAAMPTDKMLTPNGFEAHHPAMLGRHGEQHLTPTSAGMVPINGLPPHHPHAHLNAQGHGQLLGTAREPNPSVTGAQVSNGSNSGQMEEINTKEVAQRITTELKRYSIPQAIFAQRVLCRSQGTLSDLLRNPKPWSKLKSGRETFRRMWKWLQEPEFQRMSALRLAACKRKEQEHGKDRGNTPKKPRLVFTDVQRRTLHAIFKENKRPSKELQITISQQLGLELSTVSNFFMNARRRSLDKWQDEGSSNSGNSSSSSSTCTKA
Method in brief: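 Multiplexed mRNA reporter assay in transfected HepG2; 24 h dosing; RT-PCR plus capillary electrophoresis fluorescence; DMSO-referenced bidirectional curve fitting.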

[6] = target: Heat shock factor protein 1 (Homo sapiens) (UniProt Q00613); assay: ATG_HSE_CIS: Attagene CIS-FACTORIAL HepG2 Assay for human Heat Shock Transcription Factor 1 (HSE) (AID 2282953); conditions: HepG2 HSE cis-reporter, Attagene RNA transcription; actives raise or lower the signal
Chain of Heat shock factor protein 1 (Homo sapiens) (Q00613 whole entry, looked up, the tested form may be a part): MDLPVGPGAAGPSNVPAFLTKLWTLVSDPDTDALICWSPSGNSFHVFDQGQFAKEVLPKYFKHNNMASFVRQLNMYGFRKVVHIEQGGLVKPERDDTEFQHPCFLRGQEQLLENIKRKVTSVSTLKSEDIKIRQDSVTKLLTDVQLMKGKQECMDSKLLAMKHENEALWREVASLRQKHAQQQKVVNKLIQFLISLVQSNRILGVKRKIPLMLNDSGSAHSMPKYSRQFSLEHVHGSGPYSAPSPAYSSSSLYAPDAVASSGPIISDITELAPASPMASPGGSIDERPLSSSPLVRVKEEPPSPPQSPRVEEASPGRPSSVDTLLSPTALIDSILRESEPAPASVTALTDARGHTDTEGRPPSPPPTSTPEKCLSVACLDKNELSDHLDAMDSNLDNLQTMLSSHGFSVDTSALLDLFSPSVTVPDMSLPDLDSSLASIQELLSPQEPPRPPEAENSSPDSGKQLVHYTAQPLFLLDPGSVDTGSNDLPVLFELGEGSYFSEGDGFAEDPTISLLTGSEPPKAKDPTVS
Method in brief: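 Endogenous transcription factor activity captured via cis-promoter reporter units transfected into HepG2; treatment lasted 24 h. Fluorescence intensity of reporter fragments analysed with bidirectional curve fitting, DMSO baseline.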

[7] = ATG_MRE_CIS: Attagene CIS-FACTORIAL HepG2 Assay for human Metal Responsive Element (MRE) (AID 2282954); conditions: HepG2 MRE cis-reporter transcription, Attagene multiplex; actives raise or lower the signal
Method in brief: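 After a 24 h chemical exposure, transiently transfected HepG2 cells yield RNA whose reporter sequences are amplified, FAM-labelled and sized by capillary electrophoresis. Curves are fitted bidirectionally relative to DMSO.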

[8] = ATG_PBREM_CIS: Attagene CIS-FACTORIAL HepG2 Assay for human Phenobarbital-responsive Enhancer Module (PBREM) (AID 2282955); conditions: HepG2 PBREM cis-reporter, Attagene multiplexed transcription; actives raise or lower the signal
Method in brief: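 After a 24 h incubation with test chemical, transfected HepG2 cells yield total RNA; reporter-specific RT-PCR products are fluorescently labelled, HpaI-digested and resolved by capillary electrophoresis against ROX size standards.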

[9] = target: Paired box protein Pax-6 (Homo sapiens) (UniProt P26367); assay: ATG_Pax6_CIS: Attagene CIS-FACTORIAL HepG2 Assay for human Paired Box 6 (PAX6) (AID 2282956); conditions: HepG2 CIS-FACTORIAL PAX6 reporter transcription, RNA readout; actives raise or lower the signal
Chain of Paired box protein Pax-6 (Homo sapiens) (P26367 whole entry, looked up): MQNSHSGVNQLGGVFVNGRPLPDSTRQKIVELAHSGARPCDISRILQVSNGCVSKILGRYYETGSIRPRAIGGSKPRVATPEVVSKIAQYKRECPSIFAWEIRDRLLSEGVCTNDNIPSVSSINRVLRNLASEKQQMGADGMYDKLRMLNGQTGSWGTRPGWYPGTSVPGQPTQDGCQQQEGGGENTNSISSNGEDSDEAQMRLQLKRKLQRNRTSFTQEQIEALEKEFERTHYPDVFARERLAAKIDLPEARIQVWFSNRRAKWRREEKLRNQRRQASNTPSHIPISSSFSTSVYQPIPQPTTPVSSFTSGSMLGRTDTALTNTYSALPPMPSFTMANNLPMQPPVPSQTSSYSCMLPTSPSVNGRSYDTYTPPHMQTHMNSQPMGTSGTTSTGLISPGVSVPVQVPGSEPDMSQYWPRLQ
Method in brief: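 HepG2 cells transiently transfected with cis-promoter-driven multiplexed reporter units sensing endogenous transcription factor activity; 24 h chemical exposure. Reporter mRNA quantified by RT-PCR, 6-FAM labelling, HpaI digestion and capillary electrophoresis; bidirectional fit versus DMSO baseline.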

[10] = ATG_PXRE_CIS: Attagene CIS-FACTORIAL HepG2 Assay for human Pregnane X Receptor Element (PXRE) (AID 2282957); conditions: HepG2 Attagene CIS-FACTORIAL PXRE reporter, mRNA; actives raise or lower the signal
Method in brief: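 Cells: HepG2, transiently transfected reporter units under cis promoter control. Exposure: 24 h. Detection: reporter mRNA via RT-PCR/CE fluorescence; bidirectional fitting, DMSO-referenced.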

[11] = ATG_PPRE_CIS: Attagene CIS-FACTORIAL HepG2 Assay for human Peroxisome Proliferator-activated Response Element (PPRE) (AID 2282958); conditions: HepG2 PPRE cis-element reporter, Attagene transcription factor profiling; actives raise or lower the signal
Method in brief: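 Multiplexed reporter transcription units under cis-regulatory promoters were transfected into HepG2 cells to capture endogenous factor activity. A 24 h incubation preceded RNA isolation and fluorescent RT-PCR fragment analysis.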

[12] = ATG_Sox_CIS: Attagene CIS-FACTORIAL HepG2 Assay for human SRY-box transcription factor (SOX) (AID 2282960); conditions: HepG2 Attagene cis-factorial SOX reporter, mRNA; actives raise or lower the signal
Method in brief: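 After 24 h of chemical treatment, transfected HepG2 reporter cells are lysed for total RNA. Transcript levels come from RT-PCR with labelled primer extension and capillary electrophoresis, analysed bidirectionally versus DMSO.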

[13] = target: Transcription factor Sp1 (Homo sapiens) (UniProt P08047); assay: ATG_Sp1_CIS: Attagene CIS-FACTORIAL HepG2 Assay for human Specificity Protein 1 (Sp1) (AID 2282961); conditions: HepG2 Sp1 cis-reporter transcription, actives raise or lower the signal
Chain of Transcription factor Sp1 (Homo sapiens) (P08047 whole entry, looked up): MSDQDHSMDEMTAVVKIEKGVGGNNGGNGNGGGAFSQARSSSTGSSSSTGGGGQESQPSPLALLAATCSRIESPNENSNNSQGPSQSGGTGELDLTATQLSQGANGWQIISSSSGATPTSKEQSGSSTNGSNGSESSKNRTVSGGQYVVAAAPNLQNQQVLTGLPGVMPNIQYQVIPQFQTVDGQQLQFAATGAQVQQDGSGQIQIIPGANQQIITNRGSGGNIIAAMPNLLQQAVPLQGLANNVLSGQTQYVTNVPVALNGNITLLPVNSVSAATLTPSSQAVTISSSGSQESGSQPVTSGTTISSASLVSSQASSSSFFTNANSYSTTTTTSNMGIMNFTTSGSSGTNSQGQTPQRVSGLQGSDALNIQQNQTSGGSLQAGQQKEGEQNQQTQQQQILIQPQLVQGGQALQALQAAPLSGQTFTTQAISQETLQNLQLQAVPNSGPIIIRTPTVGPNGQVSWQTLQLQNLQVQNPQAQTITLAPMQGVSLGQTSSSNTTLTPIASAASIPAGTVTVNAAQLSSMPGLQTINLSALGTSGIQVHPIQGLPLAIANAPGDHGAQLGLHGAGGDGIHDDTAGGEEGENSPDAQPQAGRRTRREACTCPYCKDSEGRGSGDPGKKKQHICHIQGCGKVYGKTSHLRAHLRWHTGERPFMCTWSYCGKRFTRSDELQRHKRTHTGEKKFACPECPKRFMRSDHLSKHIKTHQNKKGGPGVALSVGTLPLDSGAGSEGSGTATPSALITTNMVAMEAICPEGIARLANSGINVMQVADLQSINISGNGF
Method in brief: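 Sp1-driven reporter mRNA, read as capillary electrophoresis fluorescence after RT-PCR, in transiently transfected HepG2 cells dosed for 24 h; signal change in either direction relative to DMSO.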

[14] = ATG_SREBP_CIS: Attagene CIS-FACTORIAL HepG2 Assay for human Sterol Regulatory Element Binding (SREBP) (AID 2282962); conditions: HepG2 Attagene cis-factorial SREBP reporter, mRNA; actives raise or lower the signal
Method in brief: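 HepG2 cells transiently transfected with multiplexed cis-promoter reporter units sensing endogenous transcription factors; reporter mRNA measured 24 h after dosing by RT-PCR, 6-FAM labeling, HpaI digestion and capillary electrophoresis. Bidirectional fit versus DMSO.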

[15] = target: Signal transducer and activator of transcription 3 (Homo sapiens) (UniProt P40763); assay: ATG_STAT3_CIS: Attagene CIS-FACTORIAL HepG2 Assay for human Signal Transducer and Activator of Transcription 3 (STAT3) (AID 2282963); conditions: HepG2, Attagene cis-factorial STAT3 reporter transcription; actives raise or lower the signal
Chain of Signal transducer and activator of transcription 3 (Homo sapiens) (P40763 whole entry, looked up): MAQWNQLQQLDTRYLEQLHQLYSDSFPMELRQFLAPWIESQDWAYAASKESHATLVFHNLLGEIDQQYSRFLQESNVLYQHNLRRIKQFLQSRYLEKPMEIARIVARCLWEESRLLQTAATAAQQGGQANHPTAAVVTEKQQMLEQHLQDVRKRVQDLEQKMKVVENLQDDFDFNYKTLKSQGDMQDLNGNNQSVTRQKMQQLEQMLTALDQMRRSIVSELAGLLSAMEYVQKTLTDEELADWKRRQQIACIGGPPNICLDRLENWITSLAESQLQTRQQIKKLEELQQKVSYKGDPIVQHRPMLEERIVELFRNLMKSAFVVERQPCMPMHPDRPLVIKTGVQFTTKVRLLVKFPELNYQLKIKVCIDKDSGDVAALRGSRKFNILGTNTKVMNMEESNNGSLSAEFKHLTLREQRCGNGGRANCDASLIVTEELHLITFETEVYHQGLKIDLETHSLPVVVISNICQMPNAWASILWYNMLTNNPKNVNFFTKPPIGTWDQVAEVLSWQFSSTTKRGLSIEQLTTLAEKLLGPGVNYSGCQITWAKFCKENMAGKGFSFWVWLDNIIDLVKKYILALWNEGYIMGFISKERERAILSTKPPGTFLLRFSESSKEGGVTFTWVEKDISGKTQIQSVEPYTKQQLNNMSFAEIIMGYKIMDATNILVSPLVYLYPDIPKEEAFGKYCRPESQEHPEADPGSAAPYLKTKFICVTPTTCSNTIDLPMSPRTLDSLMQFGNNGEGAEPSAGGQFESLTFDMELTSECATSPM
Method in brief: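 After a 24 h compound incubation, total RNA from MRTU-transfected HepG2 cells was converted to cDNA and reporter sequences PCR-amplified, labelled and profiled by capillary electrophoresis. Gain and loss of signal were referenced to DMSO.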

[16] = ATG_TA_CIS: Attagene CIS-FACTORIAL HepG2 Assay for human TA Basal Promoter (AID 2282964); conditions: HepG2 Attagene CIS-factorial TA basal promoter reporter; actives raise or lower the signal
Method in brief: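 Fluorescence from labelled RT-PCR reporter fragments, separated by capillary electrophoresis, gives the signal. Cells: HepG2 transiently carrying multiple reporter units, 24 h chemical dosing. Gain or loss relative to DMSO.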

[17] = ATG_M_32_CIS: Attagene CIS-FACTORIAL HepG2 Assay for M32 Transcription Factor (Internal Marker) (AID 2282949); conditions: HepG2 Attagene cis-factorial M32 reporter, mRNA; actives raise or lower the signal;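 also: background control marker of the multiplexed CIS panel rather than a real target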
Method in brief: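 Internal background marker read-out: RT-PCR/capillary electrophoresis fluorescence of reporter transcripts from transiently transfected HepG2 cells after 24 h chemical exposure. Activity fitted bidirectionally relative to DMSO negative control.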

[18] = ATG_RORE_CIS: Attagene CIS-FACTORIAL HepG2 Assay for human RAR-related Orphan Receptor Element (RORE) (AID 2282959); conditions: HepG2 Attagene cis-factorial RORE reporter, mRNA; actives raise or lower the signal
Method in brief: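 Fluorescence intensity of reporter-specific cDNA fragments, separated by capillary electrophoresis, gives the signal. Source: HepG2 liver cells transiently transfected with cis-element reporters and exposed 24 h; DMSO-normalized bidirectional fit.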

[19] = ATG_TCF_b_cat_CIS: Attagene CIS-FACTORIAL HepG2 Assay for human T-Cell-Factor with beta-catenin (TCF/b-cat) (AID 2282965); conditions: HepG2 TCF/beta-catenin cis-reporter transcription, actives raise or lower the signal
Method in brief: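 Endogenous transcription factor activity is captured through cis-promoter reporter constructs transiently introduced into human HepG2 liver cells. Induced reporter mRNA is measured after 24 h and fitted bidirectionally relative to DMSO.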

[20] = ATG_GRE_CIS: Attagene CIS-FACTORIAL HepG2 Assay for human Glucocorticoid Response Elements (GRE) (AID 2282947); conditions: HepG2 GRE cis-reporter, Attagene multiplex mRNA; actives raise or lower the signal
Method in brief: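 Assay uses human hepatoma HepG2 cells transfected with cis-promoter reporter units, exposed 24 h. mRNA from reporters detected by RT-PCR plus capillary electrophoresis; DMSO serves as negative control and baseline.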

Measured: AC50

Cc1ccc(Nc2ccc(O)c3c2C(=O)c2ccccc2C3=O)cc1
active: [10] 4.96 µM
not listed: [17] | [18] | [19] | [20]
inactive: all other assays above

CC(=O)[C@H]1CC[C@H]2[C@@H]3CC=C4C[C@@H](O)CC[C@]4(C)[C@H]3CC[C@]12C
active: [2] 36 µM | [19] 52.8 µM
not listed: [10] | [20]
inactive: all other assays above

N#Cc1ccc(CC(=NNC(=O)Nc2ccc(OC(F)(F)F)cc2)c2cccc(C(F)(F)F)c2)cc1
not listed: [2] | [5] | [17]
inactive: all other assays above

CC(=O)/C=C/C1=C(C)CCCC1(C)C
active: [10] 1.42 µM
not listed: [4] | [8] | [11] | [20]
inactive: all other assays above
